This note sets out measurements from PubChem BioAssay (EPA / NIEHS).

Calls of active or inactive are those of the source. The calls were made as follows: active = hit-call score of the fitted dose curve at least 0.9, where 1 is the maximum; inactive = score below 0.9.

Read-out in the assay: Bcl-2 (BAD) gene, BAD (gene 572)
Put plainly: LTEA_HepaRG_BAD: Life Technologies and Expression Analysis (LTEA) Assay for Bcl-2 (BAD) gene using HepaRG (AID 2283469). To be noted: mRNA level, 48 h; actives raise or lower the signal. Here is the method: LTEA_HepaRG is a cell based, multiplexed-readout assay that uses HepaRG, a human liver cell line, with measurements taken at 48 hours after chemical dosing on a 96-well plate.LTEA_HepaRG_BAD is one of 102 assay component(s) measured in the LTEA HepaRG cell culture assay. It is a marker of Cell proliferation, survival, death.Data from the assay component LTEA_HepaRG_BAD was analyzed into 1 endpoint. This assay endpoint, LTEA_HepaRG_BAD, was analyzed with bidirectional fitting relative to DMSO as the negative control and baseline of activity. Using a type of inducible reporter, measures of mRNA induction for gain or loss-of-signal activity can be used to understand regulation of transcription factor activity. To generalize the intended target to other relatable targets, this assay endpoint is annotated to the cell cycle intended target family, where the subfamily is Cell proliferation, survival, death.
A total of 1060 chemcials from the ToxCast library were tested in eight-point concentration-response experiments. Cell culture and cytotoxicity assays were conducted at Thermo Fisher Scientific's Custom Services facility (Madison, WI). A single lot of human HepaRG cells (Thermo Fisher Scientific, Frederick, MD) was used for the cell culture experiments. 96-well format collagen type I coated plates of human HepaRG cells were prepared using established methods. Briefly, cryopreserved HepaRG cells were thawed, plated at a density of approximately 100,000 cells/well in HepaRG Thaw, Plate, and General Purpose media (HPRG770, Thermo Fisher Scientific), and incubated for 48 hours. 0.5% DMSO was selected as vehicle control to balance the requisite need of DMSO in HepaRG cultures to maintain differentiation (for example, baseline metabolism, proportions of hepatocytes vs. cholangiocytes), while enabling further hepatic receptor pathway activation (for example, PXR and CAR) in response to chemical exposure. 48 hours after plating, the culture medium was replaced with HepaRG Serum-Free Incudtion Media. Cells were exposed to each test chemical in duplicate and maintained in CO2 incubators for another 48 hours. Chemical plates were thawed to room temperature and 200x concentrations of treatment groups were prepared. 8-point conentration-reponse curves were made with the highest exposure at 100 uM, followed by half-log dilutions, all in 0.5% DMSO. Each test plate contained variouse controls, induction positive controls (1mM phenobarbital), cytotoxicity positive controls ([…] aflatoxin B1), vehicle controls (0.5% DMSO), and total lysis controls (0.5% DMSO). Cell morphology images were taken using an Essen IncuCyte FLR automated microscope, with six 96-well plates imaged in about 24 minutes. Images were captured and exported and JPEG files. Spent culture media was transfered to black-well plates for the LDH assay, and remaining media was sorted at -80 C for later use. Cells were treated with RLT buffer and frozen until shipped for gene expression analysis. Total RNA was isolated from the cell suspension in 75 uL of Buffer RLT (Qiagen, Germantown, MD 20874) by Quintiles/Expression Analysis (Durham, NC) using a custom isolation procedure. Total RNA from each plate well was transferred to a preamplification plate. Fluidigm's 96.96 Dynamic ArrayTM (Fluidigm, Amsterdam, the Netherlands) technology was used for gene expression analyses by quantitative reverse transcription polymerase chain reaction (qRT-PCR, performed by Quintiles/Expression Analysis, Durham, NC)89. Standard TaqManTM Assays (Applied Biosystems/ThermoFisher Scientific, Foster City, CA) were used to assess the expression of 93 genes selected based on their selectivity and sensitivity to important hepatic receptors known to be modulated by environmental chemicals; importance in human hepatocyte functionality; and hepatotoxicity. […]
In the case of `Cc1cc(C)cc(C)c1`, the compound was called inactive. Under `Clc1cccc(Cl)c1Cl` stands “inactive”; under `CCCCCCCCCCCCc1cccc(S(=O)(=O)O)c1`, “inactive”.

For `Oc1c(Cl)cc(Cl)cc1Cl`, the result was inactive. Under `O=C(N[C@H]1CN2CCC1CC2)c1ccc2c(c1)OCCO2` stands “inactive”; under `CC(C)(C)c1ccccc1O`, “inactive”.

Turning to `O=C(O)C1(c2ccc3c(c2)OC[C@H](Cc2ccc(-c4ccccc4)cc2)[C@H]3O)CCCC1`, the compound was classed as inactive.

In the case of `CC(C)O.CC(C)O.OCCN(CCO)CCO.OCCN(CCO)CCO.[Ti]`, the outcome was inactive.

Consider `OCCN(CCO)CCO`, for which the compound was classed as inactive. Take `Oc1cc(Cl)c(Cl)cc1Cl`: the compound was called inactive.

Take `N#Cc1cccnc1`: the outcome was inactive. As for `CN(C)C(=S)S`, the entry is “inactive”. Under `Clc1cccc(Cl)c1` stands “inactive”; under `COc1ccccc1N`, “inactive”.
